According to PubChem BioAssay AID463195 (Sanford-Burnham Center for Chemical Genomics, 2010):
In all, about 330,000 compounds went through this assay and about 4,600 (1.4%) were called active. Many of the other results were omitted from the sample, so actives are more common in it than they were. Unmarked numbers belong to inactive results.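 Rule for the calls: active = inhibition of 40% or more at the single tested concentration; inactive = the rest.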

test: growth inhibitors of isogenic TIM10 control yeast, primary screen, counter-screen for tim10-1 yeast inhibitor project, luminescence, uHTS (AID 463195);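 note: wild-type TIM10 isogenic control strain grown at permissive 25 °C; 0% = DMSO yeast wells and 100% = minimal medium wells without yeast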; details: S. cerevisiae TIM10 strain growth, BacTiter-Glo luminescence, 24 h; at 10 µM; hits give high values

Row | SMILES | inhibition
1 | O=C(Nc1nnc(CCOCCOCCc2nnc(NC(=O)c3ccco3)s2)s1)c1ccco1 | -7.13%
2 | CCN(CC)C(=O)[C@H]1C[C@H](CC(=O)NCC23CC4CC(CC(C4)C2)C3)C(=O)N2CCc3c([nH]c4cc(CCC(=O)N(C)C)ccc34)[C@]12C | 6.94%
3 | O=C(O)CCc1nc2cc(Cl)ccc2n(Cc2ccccc2)c1=O | 21.5%
4 | O=C(COC(=O)c1cc([N+](=O)[O-])ccc1NCc1ccccc1)NC1CCCCC1 | -9.16%
5 | C=C(C)c1cccc(C(C)(C)NC(=O)N2CCN(c3ncccn3)CC2)c1 | 3.72%
6 | O=C(N/N=C/c1c[nH]c2ccccc12)c1cc2ccccc2o1 | 49.3% (active)
7 | Cc1cc(C)nc(S/C=C/C(=O)c2ccccc2)n1 | 49% (active)
8 | CCCCCNC(=O)c1cccnc1SCC(=O)Nc1ccccc1OC | 1.04%
9 | CC/S(CC1CC1(Cl)Cl)=N\S(=O)(=O)c1ccc(C)cc1 (configuration not stated) | 0.564%
10 | Cc1ccnc(SCC(=O)Nc2cccc(S(=O)(=O)N3CCOCC3)c2)n1 | -2.35%
11 | COc1ccc(C(CNC(=O)COc2ccc([N+](=O)[O-])cc2)N2CCCCC2)cc1 (configuration not stated) | 8.46%
12 | COc1ccc2nc(N3CCN(C(=O)c4ccc([N+](=O)[O-])o4)CC3)sc2c1 | 43.2% (active)
13 | CNC(=S)N/N=C/c1cn(Cc2ccc(C)cc2)c2ccccc12 | 51.4% (active)
14 | OC(CNCC1CCCO1)Cn1c2ccc(Br)cc2c2cc(Br)ccc21 (configuration not stated) | 62.5% (active)
15 | C/C(=N\Nc1ccc([N+](=O)[O-])cc1)c1ccc(-n2nncc2C(C)(C)C)cc1 | 8.53%
16 | O=C(N/N=C/c1cccc(O)c1)c1cc2c(ccc3ccccc32)o1 | 7.41%
17 | Cc1cc(-c2ccccc2)nc(N2CCC(C(=O)NC34CC5CC(CC(C5)C3)C4)CC2)n1 | 19.8%
18 | CCCCC1(C(=O)OCC)NC(c2ccc(O)cc2)C2C(=O)N(c3ccccc3)C(=O)C21 (configuration not stated) | 58.8% (active)
19 | CN1C(=O)/C(=C\c2cc(Br)cs2)c2ccccc21 | 30.2%
20 | COc1ccc(CCNCC(O)Cn2ccc3ccccc32)cc1OC (configuration not stated) | -8.76%
21 | COCCn1c(CN2CCC(Cc3ccccc3)CC2)nc2c1c(=O)n(C)c(=O)n2C | -0.058%

Row | SMILES | inhibition
22 | O=C(N/N=C/c1cccnc1)c1ccc(NC(=O)c2ccc(F)cc2)cc1 | -13.1%
23 | Cc1ccsc1C(=O)N[C@@H](C)c1nnc2ccccn12 | 0.47%
24 | Cc1ccc(-c2noc(C3CCCN(C(=O)c4cccc(Cl)c4)C3)n2)o1 (configuration not stated) | -12.1%
25 | COc1cccc(CNC(C)C(=O)Nc2ccc(S(=O)(=O)N3CCCC3)cc2)c1 (configuration not stated) | 18.4%
26 | Cc1cc(C)n(C(=O)c2ccc(S(=O)(=O)N3CCCC3)cc2)n1 | 3.81%
27 | O=C(N/N=C/c1cccc(OCc2ccccc2)c1)c1ccc(Br)o1 | 26.3%
28 | COC(=O)[C@]1(C)N[C@H](CN(C)C(=O)c2ccc(C(C)(C)C)cc2)[C@@H]2C(=O)N(C)C(=O)[C@@H]21 | 3.29%
29 | CC1(C)C(C=C(Cl)Cl)C1C(=O)N(Cc1ccc(Cl)cc1)C1CCS(=O)(=O)C1 (configuration not stated) | 17.4%
30 | CC(=NCc1ccco1)c1c(C(F)(F)F)[nH]n(-c2nc3ccccc3s2)c1=O | 50.6% (active)
31 | COc1ccc(-c2oc3ncn(Cc4ccco4)c(=N)c3c2-c2ccc(OC)cc2)cc1 | 49% (active)
32 | Cc1cc(C)nc(SCc2ccccc2C#N)n1 | 14.7%
33 | COc1ccc(N2CCN(C(=O)CCSCc3ccccc3F)CC2)cc1 | 27.5%
34 | Cc1nn2c(c1-c1ccccc1)N=C(c1ccco1)CC2c1ccccc1 (configuration not stated) | 48.1% (active)
35 | Cc1nc(C)c(-c2nnc(-c3cccc(S(=O)(=O)N(C)C)c3)o2)cc1C(=O)NN | 11.6%
36 | CNC(=O)NC(=O)C(OC(=O)c1cccc(S(=O)(=O)N2CCCCC2)c1)c1ccccc1 (configuration not stated) | 15.5%
37 | CS/C(=C\[N+](=O)[O-])Nc1ccc(C)cc1 | 30%
38 | COc1ccc(NC(=O)CC2C(=O)NC3CCCCC3N2C(=O)c2ccc(F)cc2)cc1 (configuration not stated) | -3.23%
39 | CO/N=C/c1cn(-c2ccc(Cl)cc2)nn1 | 5.41%
40 | O=C(Nc1ccc(Cl)c(Cl)c1)N1CC=C(c2ccccc2)CC1 | 48.1% (active)
41 | CCN1C(=NCC(C)C)N[C@@H](CCc2ccccc2)[C@H](C(=O)NCC(C)C)[C@H]1C | -3.76%
42 | O=C(Nc1cccc(-n2cnnn2)c1)c1cccnc1 | 5.34%

Row | SMILES | inhibition
43 | CN(C(=O)CN(CCO)CC(=O)N(C)C(C)(C)Cc1ccccc1)C(C)(C)Cc1ccccc1 | 15.9%
44 | Cc1ccc(OCc2n[nH]c(=S)n2-c2ccccc2)cc1 | 16.5%
45 | Oc1ccccc1C1=NN(c2ccccc2)C(c2ccccc2)C1 (configuration not stated) | 49% (active)
46 | CC(C)(C)c1ccc(CN2C(=O)c3ccccc3S2(=O)=O)cc1 | 11%
47 | CC(=O)N(Cc1cccs1)C1CCOC(C)(C)C1 (configuration not stated) | -0.323%
48 | CSc1ccc(C(=O)C2CCCN(C(=O)c3ccc(C)nc3)C2)cc1 (configuration not stated) | -8.56%
49 | COC(=O)c1ccc(-n2cnc3ccccc32)nc1 | 10.4%
50 | Cc1ccoc1C(=O)Nc1cccc(Oc2ccccc2)c1 | 55.2% (active)
51 | COc1cc2c(cc1NC(=O)COC(=O)/C=C/c1ccccc1)oc1ccccc12 | -21.9%
52 | CS(=O)(=O)N(CC(=O)Nc1ccc(Cl)c(Cl)c1)C1CCCCC1 | 27.6%
53 | O=C(NCc1cccnc1)c1cnc2ccccc2n1 | 3.89%
54 | C/C(=N/NC(=O)c1ccncc1)c1ccc2c(c1)OCO2 | -3.5%
55 | Cn1c(=O)oc2cc(S(=O)(=O)NCCC(=O)NCc3ccccc3Cl)ccc21 | 6.26%
56 | CNC(=S)NNC(=O)c1oc2nc(-c3ccccc3)cc(-c3ccco3)c2c1N | 2.74%
57 | CCCCn1nc(C(=O)Nc2ccc(S(=O)(=O)Nc3ncccn3)cc2)c2ccccc2c1=O | 6.41%
58 | O=C(CN1CCN(C2CCCCC2)CC1)Nc1ccccc1N1CCCCC1 | 4.11%
59 | CC(=O)Nc1ccc(S(=O)(=O)N(C)CC(=O)NCCC2=CCCCC2)cc1 | 3.82%
60 | Cc1ccc(NC(=O)C2CCCN2C(=O)OCc2ccccc2)cc1C (configuration not stated) | -1.12%
61 | Cc1cccc(N(C(=O)c2ccc(CN3CCOCC3)o2)C(C(=O)NC2CCCCC2)c2ccc(F)cc2)c1 (configuration not stated) | -2.65%
62 | COc1ccc(CN2C(CC(=O)Nc3cccnc3)c3ccc(C(F)(F)F)cc3S2(=O)=O)cc1 (configuration not stated) | -7.66%
